MCF10A rerep: induces DNA re-replication in MCF 10a normal breast cells; MCF 10A DNA re-replication, Hoechst nuclear intensity, 48 h; Potency, µM (doses to about 46.1 µM), inactives show top-dose activity, positive = re-replication, usual class: activators; actives 2.9% (n = 350,000); AID 624296; further: potency means the concentration at half of the fitted maximal effect; % of control where 0% means no effect; nearly all actives have a fitted effect of over 50% in size
KB-3-1 tox: KB-3-1 parental cell cytotoxicity | KB-3-1 viability, CellTiter-Glo ATP luminescence, 72 h | Potency, µM (doses to about 46.1 µM), actives largely listed as cytotoxic | actives 1.4% (n = 400,000); further: potency means the concentration at half of the fitted maximal effect; on the % scale 0 is the no-effect control and ±100 the full control effect; nearly all actives have a fitted effect of over 60% in size
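Multi-concentration cytotoxicity screen in KB-3-1 cells grown in DMEM lacking phenol red with 10% FBS. After 72 h at 37 °C with compound, ATP-dependent luminescence was recorded.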
SW480 rerep: DNA re-replication induction in SW480 cells. AID 624297. actives 1.8% (n = 340,000). Potency, µM (top dose mostly 46.1 µM), without a hit: at the highest dose re-replication activation, hits mostly activators. SW480 DNA re-replication, Hoechst DNA content imaging, 48 h; further: potency means the concentration at half of the fitted maximal effect; % of control where 0% means no effect; nearly all actives have a fitted effect of over 55% in size
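Quantitative HTS format with DMSO vehicle controls; 48 hr drug incubation at 37 C, then 40 min Hoechst staining and scanning imager measurement at 405 nm excitation.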
KB-V1 cytotox: kills drug-selected multidrug resistant KB-V1 cells; Potency, µM (top dose mostly 46.1 µM), most hits filed as cytotoxic; KB-V1 MDR cells viability, CellTiter-Glo, 72 h; actives 3.4% (n = 400,000); further: potency means the concentration at half of the fitted maximal effect; on the % scale 0 is the no-effect control and ±100 the full control effect; nearly all actives have a fitted effect of over 60% in size
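KB-V1 MDR subline cells in DMEM (phenol-red free, 10% FBS) exposed to compounds in qHTS concentration series for 72 h at 37 degrees C. Viability read by CellTiter-Glo luminescence; concentration-effect curves fitted after normalization and correction.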
DRD3 antagonist: blocks the human D3 dopamine receptor | max response, negative = inhibition, % | AID 652054 | P35462 | actives 2.5% (n = 360,000) | D3R cells, DiscoveRx beta-arrestin luminescence, antagonist mode; stronger effect = lower value; in the data active means max response below about -50%; inconclusive means no clear call, values can overlap the other calls; further: on the % scale 0 is the no-effect control and ±100 the full control effect
Target sequence (P35462 whole entry, looked up): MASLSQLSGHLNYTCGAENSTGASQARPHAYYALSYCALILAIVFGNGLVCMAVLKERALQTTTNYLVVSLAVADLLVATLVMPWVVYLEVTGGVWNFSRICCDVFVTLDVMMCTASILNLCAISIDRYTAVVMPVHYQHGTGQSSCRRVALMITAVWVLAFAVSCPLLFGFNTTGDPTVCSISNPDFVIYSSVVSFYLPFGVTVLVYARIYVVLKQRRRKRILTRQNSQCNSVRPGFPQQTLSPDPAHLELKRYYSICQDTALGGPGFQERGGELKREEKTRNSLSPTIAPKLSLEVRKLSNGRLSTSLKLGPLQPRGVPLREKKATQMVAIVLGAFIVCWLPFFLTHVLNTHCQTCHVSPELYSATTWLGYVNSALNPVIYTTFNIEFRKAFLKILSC
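Cells plated overnight at 1500 cells/well, then exposed to library compounds with dopamine controls for 90 minutes at 37 degrees C. DiscoveRx reagent added for 30–60 minutes at room temperature; luminescence read, quantitative HTS format.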
D3 ag: D3 dopamine receptor (human) agonism; actives 0.58% (n = 410,000); P35462; D3R DiscoveRx beta-arrestin cells, luminescence, 90 min; max activation, %; AID 652048; in the data active means max activation above about 30%; further: 0% is about no effect
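Agonist-mode cell screen: cells plated at 1500/well and incubated overnight at 37 °C, then exposed to library compounds for 90 min at 37 °C. Detection reagent was added for 30–60 min at room temperature, and luminescence was read.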
Active calls of the source: *; i = inactive; ? = inconclusive; nt = no result given. An excerpt weighted towards active compounds, which were near 8.9% of everything screened. Unless noted, the call rests on the fitted dose curve; in most records, active means well fitted curve in the direction sought with a large enough effect; inconclusive means small, poorly fitted or top-dose-only effect, or another doubt; inactive means no such curve, though single readings can be large; an effect the other way counts as inactive or inconclusive.

SMILES	MCF10A rerep	KB-3-1 tox	SW480 rerep	KB-V1 cytotox	DRD3 antagonist	D3 ag
O=C(CCCc1ccccc1)Nc1nncs1	-4%	i	-13%	9.2µM*	-25	3
Cc1ccccc1C(=O)N1[C@@H](C(C)C)COc2cc(Br)ccc2S1(=O)=O	?	?	-12%	?	15	35*
Cc1ccc2nsnc2c1NC(=O)CCl	13%	i	?	i	-22	2
O=C(COC(=O)CNC(=O)c1ccccc1Cl)NC1CC1	-1%	i	-5%	?	2	-4
Cc1c(C(=O)NC(C)C)c(-c2ccccc2)nn1-c1ccccc1	2%	i	-194%	21µM*	-13	18
Cc1ccc2c(CC(=O)N3CCN(c4cccc(Cl)c4)CC3)coc2c1	nt	i	nt	i	nt	-9
CC1CCN(c2nn3c(=O)c(C(=O)NC(C)C)cnc3s2)CC1	nt	i	nt	i	nt	5
O=C(CSc1ncnc2sc3c(c12)CCCC3)c1ccco1	?	i	14%	?	0	-3
O=C1CC(c2ccccc2)Cc2[nH]c(=O)c(-c3nc(-c4ccc(F)cc4)cs3)cc21 (stereo not drawn)	nt	4.6µM*	nt	i	nt	-23
COC(=O)c1ccccc1NC(=O)CN1CCC(C(=O)c2ccc3c(c2)OCCO3)CC1	22%	i	0%	i	43	40*
CC(C)C(=O)Nc1cccc(COc2cccc(CN(Cc3ccccc3)C(=O)OC(C)(C)C)c2)c1	1.8µM*	?	4%	?	73	-6
C[n+]1c2n(c3ccccc31)N=C(c1ccc(-c3ccccc3)cc1)CS2	33%	i	1%	i	4	-2
COc1ccc(-c2cc(C(=O)Nc3c(C)nn(Cc4ccccc4Cl)c3C)no2)cc1OC	29%	?	-2%	?	-12	2
CCN1C(=O)C(CC(=O)Nc2ccc(F)cc2)N(Cc2ccco2)C1=S (stereo not drawn)	0%	i	-2%	?	8	5
CCC(CC)c1nnc(NC(=O)c2ccc([N+](=O)[O-])cc2)s1	-1%	i	-5%	21µM*	0	-4
COc1ccc2ccccc2c1-c1sc(Nc2ccccc2)n[n+]1-c1ccc(F)cc1	5%	i	?	i	-80*	-62
CCC(OC(=O)c1cc2sccc2n1C)C(=O)NCC1CCCO1 (stereo not drawn)	6%	i	-4%	23µM*	-15	3
CCOc1ccc(S(=O)(=O)Nc2ccc(-c3ccc(OC)nn3)cc2)cc1	nt	i	nt	i	nt	-13
COC(=O)c1c(NC(=O)C2SC(=NC3CCCCC3)C(C(N)=O)=C2N)sc2c1CCCC2 (stereo not drawn)	?	i	-8%	i	23	-6
CC1(C)CC2CC(C)(CN2C(=O)c2cc(-c3ccc(O)cc3)on2)C1 (stereo not drawn)	?	i	2%	i	3	11
Cc1ccc(C)c2sc(NC(=O)C3CC3)nc12	-3%	i	-4%	i	-5	2
O=C1C(c2ccc(F)cc2)N(CCc2ccccc2)C(=O)CN1C1CCCCC1 (stereo not drawn)	nt	i	nt	i	nt	-11
O=C(c1cc(-c2ccco2)on1)N1CCN(C(c2ccccc2)c2ccccc2)CC1	?	i	4µM*	i	-23	1
CN1C(C(=O)Nc2ccc(C(=O)O)cc2)=C(O)c2ccccc2S1(=O)=O	-1%	i	10%	i	-11	60*
CN1c2ccsc2C(O)=C(C(=S)Nc2ccccc2)S1(=O)=O	-4%	i	-2%	i	-72*	1
SMILES	MCF10A rerep	KB-3-1 tox	SW480 rerep	KB-V1 cytotox	DRD3 antagonist	D3 ag
CC1CCN(CC(=O)n2c3c(c4ccccc42)CCCC3)CC1	3%	i	-2%	i	-22	-16
Clc1cccc2c1Sc1ccccc1CC2N1CCNCC1 (stereo not drawn)	?	?	6%	?	-55*	-36
CC(C)N1CC2(CC(c3ccc(Cl)cc3Cl)=NO2)CN1C(=O)c1ccc(C(C)(C)C)cc1 (stereo not drawn)	nt	i	nt	i	30	3
CCOC(=O)c1c(SCCN2CCCCC2)n(-c2ccccc2)c(=S)n(-c2ccccc2)c1=O	9.2µM*	i	12µM*	i	8	-5
Cc1ccc(OCCOC(=O)c2c(-c3ccccc3)noc2C)cc1	?	i	99%	?	9	4
COc1cccc(CNC(=O)c2cccc(N3CCCS3(=O)=O)c2)c1	nt	i	nt	i	nt	9
FC(F)Oc1ccc(NC(=S)NCc2ccccc2)cc1Cl	15%	?	?	?	42	-5
CCOc1ccccc1CNc1ncnc2onc(-c3ccc(F)cc3)c12	nt	i	nt	i	nt	-12
O=C(c1csc2c1CCCC2)N1CCN(c2ncccn2)CC1	-2%	i	2%	16µM*	-12	1
S=C(Nc1ccccc1)NC1CCN(Cc2ccccc2)CC1	2%	i	-5%	?	-77*	-19
CCc1cc(=O)[nH]c(SCc2nc(-c3ccc(C(F)(F)F)cc3)no2)n1	nt	nt	nt	nt	nt	-1
CN(C)c1ccc(/C=C/c2ccc3cc(N)ccc3n2)cc1	nt	i	nt	i	nt	nt
COc1ccc(CNC(=O)c2ccc3c(c2)N(Cc2cccc(Cl)c2)C(=O)c2ccccc2S3)c(OC)c1	nt	nt	nt	nt	nt	8
N#CC1=C(N)Oc2cc(N)ccc2C1c1ccc(F)cc1F (stereo not drawn)	21µM*	?	23µM*	?	-15	10
